From PubChem
A selection: hits, their analogues and other compounds. The true share with any hit is near 9.2%.
SMN2 splice enh = increases expression of the SMN2 splice variant | HEK293 SMN2-luciferase splicing reporter, luminescence, 30-36 h | Potency, µM (top dose mostly 46.1 µM), without a hit: at the top dose activity change, positive = activation, usual class: activators | hit rate 2.8% among 210,000 | AID 1458; note: % of control where 0% means no effect; nearly all actives have a fitted effect of over 55% in size
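HEK293 cells carry an SMN2 […]–luciferase reporter in which exon 7 inclusion puts luciferase in frame. Cells were plated 10-12 h before compound addition, then incubated 30-36 h at 37C. ONE-Glo luminescence was read; sodium butyrate at 4.5 mM final served as control.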
NPC1 prom act = NPC1 promoter activation; Huh7 NPC1 promoter luciferase reporter, 24 h; Potency, µM (highest dose often 9.22 µM), without a hit: at the top dose activation, actives largely listed as activators; hit rate 2.4% among 320,000; AID 485313; note: % of control where 0% means no effect; nearly all actives have a fitted effect of over 60% in size
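Cells: Huh7 expressing luciferase under the NPC1 promoter, 1500/well. Seeded 2 h, compound added, incubated 24 h at 37 °C. Luciferase reagent, 10 min ambient, then luminescence.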
ELG1 genotoxic = inducers of genotoxicity in HEK293T ELG1-luciferase cells | HEK293T ELG1-luciferase reporter, luminescence, 16 h | Potency, µM (top dose mostly 46 µM), without a hit: at the top dose activity change, positive = activation, usual class: activators | hit rate 1.3% among 330,000 | AID 504466; note: % of control where 0% means no effect; nearly all actives have a fitted effect of over 60% in size
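Luminescence read-out: rising ELG1-luciferase signal, reflecting elevated ELG1 protein under genetic stress, flags genotoxic compounds. Cells were treated for 16 hr at 37 °C before ONE-Glo detection.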
Rab9 prom act = activates the Rab9 promoter; Huh7 Rab9 promoter-luciferase reporter, luminescence, 24 h; Potency, µM (series often up to 9.22 µM), without a hit: top-dose activation, negative = inhibition, usual class: activators; hit rate 2.8% among 320,000; AID 485297; note: % of control where 0% means no effect; nearly all actives have a fitted effect of over 60% in size
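Measured in stably transfected Huh7 cells bearing a Rab9 promoter–luciferase construct: 24 h compound treatment at 37 °C, followed by luminescence detection.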
ELG1 repair inh = ELG1-dependent DNA repair inhibition | HEK293T ELG1-luciferase reporter, luminescence, 16 h; DNA damage induced by 5-fluorouridine | Potency, µM (series often up to 46.1 µM), for inactives: at the top dose activity change, negative = inhibition, actives largely listed as inhibitors | hit rate 2.3% among 330,000; note: % is set by controls: 0 for no effect and ±100 for the full control effect; nearly all actives have a fitted effect of over 55% in size
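5-Fluorouridine DNA damage + compound/DMSO, 2,000 cells/well, 16 h, 37 °C/5% CO2. ONE-Glo, 30 min RT, luminescence. Readout = decrease in reporter signal.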
FLuc counter = firefly luciferase modulation, counter-screen for miR-21 project; P08659; purified FLuc, Km substrates, luminescence inhibition; Potency, µM (titrated, usually from 57.5 µM), without a hit: at the top dose activity change, negative = inhibition, hits mostly inhibitors; hit rate 6.9% among 360,000; AID 588342;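 note: plate controls were vehicle for no effect and reference inhibitor for full effect; nearly all actives have a fitted effect of over 55% in size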
Target sequence (P08659 whole entry, looked up): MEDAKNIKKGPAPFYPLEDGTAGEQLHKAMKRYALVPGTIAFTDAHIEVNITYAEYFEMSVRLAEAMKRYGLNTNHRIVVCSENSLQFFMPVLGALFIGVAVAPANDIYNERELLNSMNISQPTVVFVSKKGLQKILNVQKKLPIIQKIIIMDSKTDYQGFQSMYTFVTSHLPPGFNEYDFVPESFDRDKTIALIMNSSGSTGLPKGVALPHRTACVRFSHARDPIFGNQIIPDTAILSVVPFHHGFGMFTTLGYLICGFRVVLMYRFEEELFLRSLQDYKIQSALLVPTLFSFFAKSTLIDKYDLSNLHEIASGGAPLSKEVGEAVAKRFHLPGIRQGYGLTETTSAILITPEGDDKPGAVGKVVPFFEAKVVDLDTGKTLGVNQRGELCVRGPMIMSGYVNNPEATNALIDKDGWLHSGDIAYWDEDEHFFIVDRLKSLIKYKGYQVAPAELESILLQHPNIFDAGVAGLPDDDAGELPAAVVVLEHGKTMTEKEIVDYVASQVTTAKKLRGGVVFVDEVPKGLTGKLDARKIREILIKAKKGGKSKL
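Biochemical qHTS of compounds, final roughly 60 µM downward over six points, against 10 nM purified firefly luciferase using Km concentrations of substrates (10 uM D-luciferin, 10 uM ATP) in Tris acetate pH 7.5 buffer; luminescence output.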
An asterisk follows results filed as active; [ ] = another dose, or the depositor's remark. Calls come from the whole dose curve; as a rule, active = well fitted curve in the direction sought with a large enough effect; inconclusive = small, poorly fitted or top-dose-only effect, or another doubt; inactive = no such curve, though single readings can be large; an effect the other way counts as inactive or inconclusive. Potency is the fitted concentration of half-maximal effect.

How did COc1cc2c(cc1OC)[C@@H]1C(=O)c3ccc4c(c3O[C@@H]1CO2)C[C@H](C(C)C)O4 do in these assays?
NPC1 prom act: -49%; ELG1 genotoxic: -7%; Rab9 prom act: -51%; ELG1 repair inh: 0.058µM*; FLuc counter: -2%

What do the screens show for `O=C(NCCSc1c(-c2ccc(F)cc2)[nH]c2ccccc12)c1ccc(S(=O)(=O)N2CCOCC2)cc1`?
SMN2 splice enh: -37%; FLuc counter: 3%

Results for CCCCC[CH2][Hg][S]C1=C2N=CNC2NC(N)=N1 (stereo unspecified) ?
SMN2 splice enh: -48%[9.22 µM]

What do the screens show for `Cc1ccc(C(C)(C)NC(=O)C2CCC(=O)N(C3CCCCCC3)C2)cc1` (stereo unspecified)?
NPC1 prom act: inconclusive; ELG1 genotoxic: inconclusive; Rab9 prom act: 3.2µM*; ELG1 repair inh: inconclusive; FLuc counter: 15µM*

How did Cc1ccc(N2C(=O)NC(=O)/C(=C\c3ccc([N+](=O)[O-])o3)C2=O)cc1 do in these assays?
SMN2 splice enh: -1%; NPC1 prom act: 1%; ELG1 genotoxic: -2%; Rab9 prom act: -3%; ELG1 repair inh: -11%; FLuc counter: 27µM*

Results for O=C(CSc1ccccc1)N1CCC2(CC1)OCCO2 ?
SMN2 splice enh: 13µM*; NPC1 prom act: inconclusive; ELG1 genotoxic: 10µM*; Rab9 prom act: inconclusive; ELG1 repair inh: inconclusive; FLuc counter: inconclusive

Results for Cc1cc(C(=O)Nc2ccccc2)nn1C(C)(C)C ?
NPC1 prom act: 2.2µM*; ELG1 genotoxic: inconclusive; Rab9 prom act: 2.2µM*; ELG1 repair inh: inconclusive; FLuc counter: 6.7µM*

Results for O=C(Cc1ccccc1)N1CCN(Cc2ccc(F)cc2)CC1 ?
NPC1 prom act: -2%; ELG1 genotoxic: -5%; Rab9 prom act: 2%; ELG1 repair inh: -14%; FLuc counter: 1%

How did COc1ccc2nc(N3CCN(C(=O)CS(=O)(=O)c4ccc(C)cc4)CC3)sc2c1 do in these assays?
FLuc counter: 4.8µM*

How did ClCC[N+]12CC[N+](CCCl)(CC1)C2 (tested in a mixture with another compound) do in these assays?
SMN2 splice enh: 14%[9.22 µM]

What do the screens show for `c1ccc(N=NNc2ccccc2)cc1`?
SMN2 splice enh: 10%

Results for CC(=NCc1ccc2c(c1)OCO2)c1c(O)n(C)c(=O)n(C)c1=O ?
SMN2 splice enh: -33%; NPC1 prom act: 1%; ELG1 genotoxic: -9%; Rab9 prom act: -5%; ELG1 repair inh: inconclusive; FLuc counter: 2%

How did CCN(CC)c1ccc(/C=C2\C(=O)NC(=S)N(C)C2=O)o1 do in these assays?
NPC1 prom act: 1.4µM*; ELG1 genotoxic: 21µM*; Rab9 prom act: 1.3µM*; ELG1 repair inh: inconclusive; FLuc counter: 9.5µM*

What do the screens show for `COc1cc(C(=O)Nc2ccc(Br)cc2C(=O)c2ccccc2Cl)cc(OC)c1OC`?
SMN2 splice enh: -17%; NPC1 prom act: -6%; ELG1 genotoxic: 1%; Rab9 prom act: -9%; ELG1 repair inh: -18%; FLuc counter: 0%

How did C/C(=N\NC(=S)Nc1ccccc1)c1c(O)n(C)c(=O)n(C)c1=O do in these assays?
SMN2 splice enh: 28%; NPC1 prom act: 6%; ELG1 genotoxic: 7%; Rab9 prom act: -2%; ELG1 repair inh: inconclusive; FLuc counter: 12µM*

How did CC(C)CCn1c(N2CCN(c3cccc(Cl)c3)CC2)nc2c1c(=O)[nH]c(=O)n2C do in these assays?
SMN2 splice enh: -12%; NPC1 prom act: 1%; ELG1 genotoxic: -3%; Rab9 prom act: 0%; ELG1 repair inh: 15µM*; FLuc counter: 3%

What do the screens show for `CCCCCn1c(=O)c(C(=O)Nc2nc3ccccc3[nH]2)c(O)c2ccccc21`?
NPC1 prom act: -4%; ELG1 genotoxic: -7%; Rab9 prom act: -7%; ELG1 repair inh: inconclusive; FLuc counter: 1%

Results for c1cc(OCC2CO2)cc(OCC2CO2)c1 (stereo unspecified) ?
SMN2 splice enh: -57%

How did COc1ccc(-n2nc(C(=O)NCC(=O)N3CCC4(CC3)OCCO4)c3ccccc3c2=O)cc1 do in these assays?
NPC1 prom act: inconclusive; ELG1 genotoxic: inconclusive; Rab9 prom act: inconclusive; ELG1 repair inh: inconclusive; FLuc counter: 1.1µM*

How did Cc1cccc(OCCCn2c(=O)oc3ccccc32)c1 do in these assays?
SMN2 splice enh: 19%; NPC1 prom act: -2%; ELG1 genotoxic: inconclusive; Rab9 prom act: 18%; ELG1 repair inh: inconclusive; FLuc counter: inconclusive

How did CCN(CC)C(=O)c1ccc(NC(=O)c2cccc(F)c2)cc1 do in these assays?
SMN2 splice enh: 0%; NPC1 prom act: 20%; ELG1 genotoxic: inconclusive; Rab9 prom act: 18%; ELG1 repair inh: inconclusive; FLuc counter: 15µM*

Results for COc1ccc(N2C(=O)/C(=C/C=C/c3ccccc3[N+](=O)[O-])C(=O)NC2=S)cc1 ?
SMN2 splice enh: -7%; NPC1 prom act: -1%; ELG1 genotoxic: -1%; Rab9 prom act: 1%; ELG1 repair inh: 13%; FLuc counter: 24µM*

How did Cc1ccc(S(=O)(=O)NP(=O)(Oc2ccccc2)Oc2ccccc2)cc1 do in these assays?
SMN2 splice enh: -26%; NPC1 prom act: 0%; ELG1 genotoxic: 1%; Rab9 prom act: -2%; ELG1 repair inh: 0%; FLuc counter: 6%

Results for c1ccc(NC2=Nc3ccccc3CC2)cc1 ?
SMN2 splice enh: 11%; NPC1 prom act: inconclusive; ELG1 genotoxic: 16µM*; Rab9 prom act: inconclusive; ELG1 repair inh: inconclusive; FLuc counter: inconclusive

What do the screens show for `CCOc1ccc(C(=O)Nc2nnc(S(=O)(=O)N(C)Cc3ccco3)s2)cc1`?
NPC1 prom act: -2%; ELG1 genotoxic: 0%; Rab9 prom act: 3%; ELG1 repair inh: inconclusive; FLuc counter: 0%

Results for Cc1cc(NC(=O)CCl)on1 ?
SMN2 splice enh: 27%; NPC1 prom act: -6%; ELG1 genotoxic: 7%; Rab9 prom act: 2%; ELG1 repair inh: -19%; FLuc counter: -2%
